POLI inh = qHTS for Inhibitors of Polymerase Iota; Potency, µM (series often up to 115 µM), for the others: at the top dose activity, negative = inhibition, most hits filed as inhibitors; DNA polymerase iota (Homo sapiens), Q9UNA4; 1% of 390,000 active; Pol iota fluorescent replication assay, 10 min; AID 588590, 2011; further: potency means the concentration at half of the fitted maximal effect
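Fluorescent replication assay read twice, at 0 min and 10 min after adding 50 nM (final) substrate. Enzyme (10 nM) and compounds were first incubated 15 min at room temperature; enzyme-free buffer wells were negative controls.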
Pol eta inh-1 = qHTS for Inhibitors of Polymerase Eta. AID 588591, 2011. 1.2% of 390,000 active. Potency, µM (series often up to 114 µM), inactives show at the highest dose activity change, negative = inhibition, hits mostly inhibitors. recombinant Pol eta, fluorescent DNA replication assay; further: potency means the concentration at half of the fitted maximal effect; on the % scale 0 is the no-effect control and ±100 the full control effect
Target sequence (Q9Y253 whole entry, looked up): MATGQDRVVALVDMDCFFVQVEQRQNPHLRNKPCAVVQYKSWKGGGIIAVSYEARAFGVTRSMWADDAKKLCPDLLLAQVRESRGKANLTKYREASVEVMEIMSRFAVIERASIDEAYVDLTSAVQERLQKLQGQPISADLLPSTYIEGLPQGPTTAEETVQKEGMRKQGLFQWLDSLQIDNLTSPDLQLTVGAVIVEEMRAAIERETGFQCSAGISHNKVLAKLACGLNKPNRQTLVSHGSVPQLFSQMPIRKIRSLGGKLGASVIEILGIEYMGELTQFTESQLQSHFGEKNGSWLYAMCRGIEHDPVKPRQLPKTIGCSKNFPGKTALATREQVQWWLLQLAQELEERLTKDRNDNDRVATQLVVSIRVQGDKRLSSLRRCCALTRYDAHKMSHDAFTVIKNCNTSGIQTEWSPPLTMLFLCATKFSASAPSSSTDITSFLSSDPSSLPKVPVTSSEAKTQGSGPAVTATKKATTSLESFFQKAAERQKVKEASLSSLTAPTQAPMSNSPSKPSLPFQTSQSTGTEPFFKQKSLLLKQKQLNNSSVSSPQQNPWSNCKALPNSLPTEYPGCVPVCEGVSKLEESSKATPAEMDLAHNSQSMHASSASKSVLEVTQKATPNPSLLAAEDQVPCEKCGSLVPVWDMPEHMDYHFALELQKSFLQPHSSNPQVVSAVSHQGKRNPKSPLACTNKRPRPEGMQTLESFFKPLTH
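Fluorescent replication assay: 50 nM final substrate added after a 15 min room-temperature compound preincubation with 10 nM enzyme. Signal taken at 0 min and again at 10 min.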
Pol beta inh = qHTS Assay for Inhibitors of DNA Polymerase Beta. 1.3% of 340,000 active. AID 485314, 2010. P06746. Pol beta primer extension/strand displacement, fluorescence kinetic. Potency, µM (highest dose often 114 µM), inactives show at the top dose activity change, negative = inhibition, most hits filed as inhibitors; further: potency means the concentration at half of the fitted maximal effect; on the % scale 0 is the no-effect control and ±100 the full control effect
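Human Pol beta at 10 nM; strand-displacement substrate 50 nM final. Compound exposure 15 min at room temperature before start, reaction 10 min at room temperature.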
WRN helicase inh-1 = qHTS for Inhibitors of WRN Helicase | Bifunctional 3'-5' exonuclease/ATP-dependent helicase WRN (Homo sapiens), Q14191 | WRN helicase unwinding, fluorescent forked duplex, kinetic | Potency, µM (top dose mostly 114 µM), for inactives: at the top dose activity change, negative = inhibition, actives largely listed as inhibitors | 0.46% of 360,000 active; further: potency means the concentration at half of the fitted maximal effect; on the % scale 0 is the no-effect control and ±100 the full control effect; nearly all actives have a fitted effect of over 55% in size
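WRN at 20 nM final was preincubated with compound for 15 min at room temperature; reaction started with 100 nM forked duplex oligonucleotide carrying fluorophore and quencher plus 2 mM ATP (final). Unwinding followed kinetically by red fluorescence (ex 525/em 598 nm).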
PI5P4Ka inh = qHTS for Inhibitors of phosphatidylinositol 5-phosphate 4-kinase (PI5P4K) | Phosphatidylinositol 5-phosphate 4-kinase type-2 alpha (Homo sapiens), P48426 | PI5P4Kalpha enzyme, ADP-Glo luminescence, 60 min; active compounds read low | max response, % | 1.2% of 330,000 active | AID 652105, 2013; active means max response of -50% or lower; inconclusive means between -30% and -50%; inactive means -30% or higher; further: value at the top dose of about 77 µM; on the % scale 0 is the no-effect control and ±100 the full control effect
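Compounds were pin-transferred onto PI5P4Kalpha and substrate in HEPES pH 7.4 buffer with EGTA, CHAPS and 5% DMSO. ATP (5 microM final) started the reaction, which ran 60 minutes at room temperature before ADP-Glo detection.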
Pol kappa inh-1 = qHTS for Inhibitors of Polymerase Kappa. DNA polymerase kappa (Homo sapiens), Q9UBT6. purified Pol kappa, fluorescent DNA synthesis assay, 10 min. Potency, µM (top dose mostly 107 µM), for the others: top-dose activity, negative = inhibition, usual class: inhibitors. 0.53% of 400,000 active. AID 588579, 2011; further: potency means the concentration at half of the fitted maximal effect; on the % scale 0 is the no-effect control and ±100 the full control effect
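Inhibition of 10 nM Pol kappa is measured by a fluorescent read-out at 0 and 10 min following addition of 50 nM substrate (final), with a 15-min room-temperature compound preincubation.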
PGK validate = qHTS for inhibitors of Phosphogylcerate Kinase: Hit Validation Screen; shares compounds with Pol kappa inh-1; TbPGK coupled GAPDH assay, Kinase-Glo luminescence; Potency, µM (top dose mostly 57.5 µM), inactives show top-dose activity change, negative = inhibition, usual class: inhibitors; 79% of 500 active; AID 686980, 2013; further: potency means the concentration at half of the fitted maximal effect; on the % scale 0 is the no-effect control and ±100 the full control effect; nearly all actives have a fitted effect of over 65% in size
POLI cherry-pick = qHTS for Inhibitors of Polymerase Iota: Confirmatory Assay for Cherry-picked Compounds. Potency, µM, actives largely listed as inhibitors. AID 720496, 2013. Pol iota primer extension, TAMRA/BHQ fluorescence. 77% of 1,500 active. shares compounds with Pol kappa inh-1; further: potency means the concentration at half of the fitted maximal effect
GALK confirm = Confirmation Assay for Inhibitors of Human Galactokinase (GALK) | shares compounds with Pol eta inh-1 | purified GALK, Kinase-Glo ATP depletion luminescence | Potency, µM (top dose mostly 115 µM), without a hit: at the top dose activity, negative = inhibition, hits mostly inhibitors | 70% of 150 active | AID 2015, 2009
Redox cycling = Confirmatory Assay for Inhibitors of Human Galactokinase (GALK): Phenol-HRP redox assay counterscreen. shares compounds with Pol eta inh-1. Phenol red-HRP H2O2 redox cycling, absorbance 600 nm. Potency, µM (highest dose often 115 µM), inactives show at the top dose activity change, negative = H2O2 signal, most hits filed as inhibitors. 40% of 150 active. AID 2035, 2009
HEK293 viability = Secondary Assay for Inhibitors of Human Galactokinase (GALK): HEK-293 Cell Viability Assay; shares compounds with Pol eta inh-1; HEK-293 viability, ATP luminescence (CellTiter-Glo), 24/48 h; Potency, µM (series often up to 46.1 µM), for the others: top-dose activity change, negative = cytotoxicity, most hits filed as inhibitors; 10% of 170 active; further: potency means the concentration at half of the fitted maximal effect; on the % scale 0 is the no-effect control and ±100 the full control effect
Pol kappa inh-2 = qHTS for Inhibitors of Polymerase Kappa: Confirmatory Assay for Cherry-picked Compounds; shares compounds with Pol eta inh-1; purified Pol-kappa, fluorescent strand-displacement substrate; Potency, µM, most hits filed as inhibitors; 76% of 920 active; AID 720501, 2013; further: potency means the concentration at half of the fitted maximal effect
Pol eta inh-2 = qHTS for Inhibitors of Polymerase Eta: Confirmatory Assay for Cherry-picked Compounds | shares compounds with Pol eta inh-1 | Pol eta primer extension, TAMRA/BHQ fluorescence, 10 min | Potency, µM, actives largely listed as inhibitors | 64% of 2,600 active; further: potency means the concentration at half of the fitted maximal effect
WRN helicase inh-2 = qHTS for Inhibitors of WRN Helicase: Confirmatory Assay for Cherry-picked Compounds | 63% of 610 active | WRN helicase DNA unwinding, fluorescence kinetic | AID 720497, 2013 | Potency, µM (doses to about 57.1 µM), for the others: at the top dose activity, negative = inhibition, actives largely listed as inhibitors | shares compounds with WRN helicase inh-1; further: potency means the concentration at half of the fitted maximal effect; nearly all actives have a fitted effect of over 65% in size
TO displacement = qHTS for Inhibitors of WRN Helicase: Thiazole Orange DNA Binding Counterscreen; Potency, µM (series often up to 57.1 µM), without a hit: at the highest dose activity change, negative = inhibition, most hits filed as inhibitors; shares compounds with WRN helicase inh-1; 10% of 610 active; thiazole orange DNA binding displacement, fluorescence; AID 720499, 2013;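 further: drop in dye fluorescence marks compound binding to DNA; potency means the concentration at half of the fitted maximal effect; on the % scale 0 is the no-effect control and ±100 the full control effect; nearly all actives have a fitted effect of over 60% in size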
BLM counter = qHTS for Inhibitors of WRN Helicase: BLM Helicase Counterscreen for WRN Inhibitors. shares compounds with WRN helicase inh-1. Recombinant BLM helicase DNA unwinding, red fluorescence. Potency, µM (series often up to 57.1 µM), without a hit: at the highest dose activity change, negative = inhibition, usual class: inhibitors. 60% of 610 active. AID 720503, 2013; further: potency means the concentration at half of the fitted maximal effect; nearly all actives have a fitted effect of over 60% in size
The depositor's hits bear a star; ? = inconclusive; . = no result shown. Rows were chosen to be rich in hits. Some 2.8% of all compounds tested hit in one or more screens of this group. Unless noted, the call rests on the fitted dose curve; in most records, active means well fitted curve in the direction sought with a large enough effect; inconclusive means small, poorly fitted or top-dose-only effect, or another doubt; inactive means no such curve, though single readings can be large; an effect the other way counts as inactive or inconclusive.

SMILES	POLI inh	Pol eta inh-1	Pol beta inh	WRN helicase inh-1	PI5P4Ka inh	Pol kappa inh-1	POLI cherry-pick	Pol eta inh-2	WRN helicase inh-2	TO displacement	BLM counter	others
CC(C)(C)NC(=O)COC(=O)c1cc(F)c(F)cc1Cl	19%	-4%	1%	-2%	0	-7%	.	.	.	.	.
O=c1c(O)c(-c2ccc(O)c(O)c2)oc2cc(O)ccc12	2.5µM*	1.6µM*	.	2.4µM*	?	2.8µM*	6.7*	7.6*	1.5µM*	-11%	0.86µM*	Pol kappa inh-2=8.4*
O=C(Cn1c(=O)oc2cc(S(=O)(=O)N3CCCC3)ccc21)Nc1ccc(F)cc1F	-21%	.	-6%	.	.	-5%	.	.	.	.	.
O=C(Nc1cc2c(oc1=O)CCCC2=O)c1ccc(Cl)cc1	-98%	11µM*	3.5µM*	13µM*	.	18µM*	15*	8.5*	19µM*	0%	7.6µM*
O=C(NC1CCCCC1)C(C1CC1)n1c(=O)c(-c2ccco2)nc2ccccc21 (stereo unspecified)	.	.	.	-7%	?	.	.	.	.	.	.
Cc1ccc2occ(CC(=O)Nc3ccc(S(=O)(=O)N4CCCC(C)C4)cc3)c2c1 (stereo unspecified)	4%	-24%	0%	.	.	-8%	.	.	.	.	.
CS(=O)(=O)c1ccc2c(c1)sc1nc(=O)c(/C=C3/C=CC(=O)C(O)=C3)c(N)n12	4µM*	0.79µM*	3.2µM*	28µM*	-80*	7.9µM*	6.7*	1.5*	1.9µM*	31%	3µM*	PGK validate=?;GALK confirm=19µM*;Redox cycling=?;HEK293 viability=1%
Cc1cc(NC(=O)CSc2ncnc3sc4c(c23)CCC(C)C4)no1 (stereo unspecified)	.	.	13%	.	.	.	.	.	.	.	.
Cc1ccc(CNC(=O)CCS(=O)(=O)c2ccc(Br)cc2)cc1	16µM*	10µM*	7.9µM*	25µM*	-1	22µM*	38*	27*	3.8µM*	5.4µM*	2.2µM*	PGK validate=6.5µM*
CCc1ccc(C(=O)c2cn(CC(=O)Nc3cccc(OC)c3)c3ccc(OC)cc3c2=O)cc1	13µM*	40µM*	8.9µM*	.	.	89µM*	8.4*	?	19µM*	-6%	4.3µM*
C=C[C@](C)(CC[C@@]1(C)C(C)CC(OC2OC(C)C(OC3OC(COC(C)=O)C(O)C(O)C3O)C(O)C2O)[C@@]2(C)C(C)=CCCC12)OC1OC(C)C(O[C@@H]2O[C@@H](C)C(O)C(O)[C@H]2O)C(O)C1O (stereo partly specified)	14%	-7%	.	-4%	16	-15%	.	.	.	.	.
CCC1(C)Cc2nc(Cl)c(C#N)cc2CO1 (stereo unspecified)	32%	-7%	23%	9%	4	-7%	.	.	.	.	.
CCSc1nnc(NC(=O)CSc2sc3c(O)cc(=O)[nH]c3c2C#N)s1	3.5µM*	3.5µM*	35µM*	18µM*	-102*	20µM*	42*	24*	19µM*	?	?	Pol kappa inh-2=9.5*
C=CCSC1=N/C(=C\C=C\c2ccco2)C(=O)S1	4.5µM*	3.5µM*	2.5µM*	32µM*	-63*	14µM*	21*	21*	19µM*	24µM*	5.4µM*	Pol kappa inh-2=9.5*
COc1cc(N(C(C)=O)c2ccc(O)cc2)c2ncccc2c1	.	1%	.	-4%	-11	.	.	.	.	.	.
COc1ccc2[nH]c(=O)c(-c3noc(-c4ccccc4)n3)cc2c1	?	?	-49%	?	-1	2%	42*	67*	22µM*	45%	6.1µM*

Source: PubChem
